# High-throughput results from PubChem BioAssay.
# Rows were chosen to be rich in hits. Some 1.3% of all compounds tested hit in one or more screens of this group.
# Insulin prom inh = inhibitors of insulin promoter-driven GFP, primary screen, imaging, TRM-6 cells (human fetal islet line), eGFP reporter, cell count. reporter expression induced with tamoxifen. inhibition, % at 2 µM. 130,000 tested, 0.9% active;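 active = inhibition above the mean plus 3 SD, with well images judged a real hit on visual review, cut at about 60% in these data, passing the limit was not always enough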
# NFkB transloc inh = inhibitors of IL-1B driven NFkB p65 nuclear import, primary screen, imaging, HUVEC, IL-1B stimulus, high-content imaging; HUVEC IL-1B NFkB p65 nuclear translocation imaging; inhibition, % at 2 µM; 94,000 tested, 0.43% active; AID 796, 2007;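 active = inhibition above about 30% together with a positive call from visual inspection of the well image, limit read from the data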;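 note: nuclear over cytoplasmic p65 intensity ratio measured by imaging; 0% = IL-1B stimulated DMSO wells and 100% = unstimulated DMSO wells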
# HUVEC tox IL1B = cytotoxicity in IL-1B stimulated HUVEC, primary screen, cytotoxicity control for IL-1B NFkB translocation project, imaging, Hoechst nuclear count, IL-1B stimulus; HUVEC cell count loss; cell count reduction, % at 2 µM; 94,000 tested, 0.41% active; AID 845, 2007;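 active = cell count reduction more than 3 SD above the screen-wide mean, cut at about 70% in these data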;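 note: normalized per plate to untreated control cells as the no-loss baseline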
# IL1B NFkB pot = enhancers of NFkB p65 translocation in HUVEC – imaging, IL-1B stimulus, high-content imaging, primary screen; HUVEC IL-1B NFkB p65 nuclear translocation imaging; activation, % at 2 µM; 94,000 tested, 0.3% active; AID 819, 2007;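 active = activation above 40%, about the mean plus 3 SD, also judged a hit on visual image review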;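 note: percent activation is computed from the nuclear over cytoplasmic p65 intensity ratio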
# The depositor's hits bear a star; / = no result given.
SMILES,Insulin prom inh,NFkB transloc inh,HUVEC tox IL1B,IL1B NFkB pot
Cc1nc2c(Cl)cc(Cl)cc2[nH]1,73*,1,20,-1
CC(=O)Nc1ccc(N2CCc3c(C)c(C#N)c4nc5ccccc5n4c32)cc1,-69,/,/,/
Cc1cccc(-c2noc(CCC(=O)Nc3ccccc3)n2)c1,6,-10,-11,10
CCCCN(CCCC)C(=O)C[n+]1cccc(/C=N/O)c1,71*,/,/,/
O=C(NC1(C(F)(F)F)NC(=O)N(c2ccccc2F)C1=O)c1ccncc1 (stereo unspecified),-64,/,/,/
CCN(CC)C(=O)C(=O)c1cn(CCOc2ccccc2)c2ccccc12,16,/,/,/
O=C(NC1CCN(Cc2ccccc2)CC1)C1CCCN(S(=O)(=O)c2cccc3nonc23)C1 (stereo unspecified),-3,46*,-21,-46
Cc1ccc(S(=O)(=O)c2c(C)cc(C)nc2Cl)c(C)c1,37,-2,-6,2
CC(C)N1CC(C(=O)Nc2nc3ccccc3s2)CC1=O (stereo unspecified),75*,-37,-10,37
CC(C)n1c(C(O)c2ccc3c(c2)OCO3)nc2ccccc21 (stereo unspecified),-21,/,/,/
COc1ccccc1-c1nc(SCC(=O)NCC2CCCO2)c2c(=O)n(C)c(=O)n(C)c2n1 (stereo unspecified),19,/,/,/
COc1ccc2[nH]c3c(NCCN4CCCCC4)ncnc3c2c1,81*,3,-3,-3
Cc1ccc(N2C=Nc3ccc(C)c4nc(C)cc2c34)cc1,85*,16,3,-16
Cc1c(C(=O)NCc2cccnc2)oc2c1C(=O)CC(C)(C)C2,79*,-12,-30,12
CCCn1c(SCC(=O)Nc2cc(S(=O)(=O)N3CCOCC3)ccc2OC)n[nH]c1=O,43,/,/,/
Cn1c(C(O)c2ccc3c(c2)OCO3)nc2ccccc21 (stereo unspecified),77*,98*,84*,-98
Cc1noc(NS(=O)(=O)c2ccc(NC(=O)CSc3nc4c(cc3C#N)CCC4)cc2)c1C,/,-68,18,68*
O=C(C1CCCCN1S(=O)(=O)c1ccccc1)N1CCCCC1 (stereo unspecified),-22,52*,10,-52
Cc1cccc(C)c1OCC(=O)N=Nc1c(O)[nH]c2ccc(Br)cc12,-42,/,/,/
CCCNc1nc(N2CCCC2)nc(N2CCCC2)n1,83*,/,/,/
CCCCC(c1nnnn1CS(=O)(=O)c1ccc(C)cc1)N1CCN(C)CC1 (stereo unspecified),-175,/,/,/
COC(=O)c1ccc2c(c1)C(C)(C)C(/C=C/c1ccc(O)cc1)=[N+]2C,25,34*,-6,-34
CCOC(=O)c1c(C)[nH]c(C(=O)OCC(=O)Nc2cc(C)ccc2OC)c1C,-12,12,2,-12
Cc1ccc(NC(=O)COC(=O)CN2C(=O)C3CCCCC3C2=O)cc1S(=O)(=O)N1CCOCC1 (stereo unspecified),-20,/,/,/
COc1ccc(CNC(=O)C2CC(c3cccc(OC)c3)=NO2)cc1 (stereo unspecified),73*,3,-4,-3
SMILES,Insulin prom inh,NFkB transloc inh,HUVEC tox IL1B,IL1B NFkB pot
COc1ccc(-c2cnnc(N/N=C/c3ccc(O)c(OC)c3)n2)cc1,33,/,/,/
CCOC(=O)N1CCN(C(=S)NC)CC1,72*,0,18,0
Clc1ccc2nc3ccccn3c2c1,68,-13,-24,13
CCNc1nc(NC(C)C)nc(Nn2cnnc2)n1,24,96*,90*,-96
Cc1ccc(S(=O)(=O)Cn2nnnc2C(C(C)C)N2CCN(C(=O)c3ccco3)CC2)cc1 (stereo unspecified),-10,-44,-11,44*
CCOc1ccc(C(=O)NC2=NCCS2)cc1,83*,/,/,/
O=C(NC1CCCCC1)[C@H](CSCc1ccccc1)N1Cc2ccccc2C1=O,5,/,/,/
CCn1cc([N+](=O)[O-])c(C(=O)N2N=C(c3ccc4ccccc4c3)CC2c2ccccc2O)n1 (stereo unspecified),56,-5,-41,5
CC(=O)c1cccc(CN2CCCC(CCC(=O)NCc3ccc(F)c(F)c3)C2)c1 (stereo unspecified),15,/,/,/
COc1cc(OC)cc(C(=O)NC(=S)Nc2ccc3c4c(cccc24)CC3)c1,-41,1,-22,-1
C=CCOc1nc2c(c(=O)n(C)c(=O)n2C)n1C,-33,-1,85*,1
O=C(CCN1CCCCC1)c1ccccc1,14,-8,-7,8
Cc1ccc(/C=C(\C#N)c2nc3ccccc3[nH]2)s1,96*,-6,-8,6
Cc1ccc(Cl)cc1NC1=C/C(=N\S(=O)(=O)c2cccs2)c2ccccc2C1=O,-12,-41,3,41*
CCc1nnc(NC(=O)CSc2nc(C)c3c(c2C#N)CCCC3)s1,85*,-35,-3,35
COc1ccc(CN(CCC(c2ccccc2)c2ccc(OC(C)C)cc2)C(=O)CCl)cc1OC (stereo unspecified),-90,/,/,/
CN(C)c1ccnc(SCc2ccccc2Cl)c1C#N,73*,-17,-9,17
CCCN(CCC)S(=O)(=O)c1ccc(C(=O)NCc2ccc3c(c2)OCO3)cc1,/,-2,-8,2
CCn1c(-c2ccc(F)cc2)cnc1SCC(=O)N1CCCCC1C (stereo unspecified),-27,19,-6,-19
CCOC(=O)N1CCN(C(=O)CN(C2CCCCC2)S(=O)(=O)c2c(C)cc(C)cc2C)CC1,-75,-6,9,6
O=C(c1ccc(COc2ccc(Br)cc2)o1)N1N=C(C(F)F)CC1(O)C(F)F (stereo unspecified),3,/,/,/
N#CCCN1CCN(CCC#N)CC1,-43,-1,4,1
O=C(N/N=C/c1cc([N+](=O)[O-])c(N2CCOCC2)cc1N1CCOCC1)c1cccnc1,69*,/,/,/
O=C(NCc1ccccc1Cl)C(=O)NCC(c1ccco1)N1CCOCC1 (stereo unspecified),78*,/,/,/
Cc1ccc(S(=O)(=O)NCCc2ccncc2)cc1,-167,-8,-127,8
SMILES,Insulin prom inh,NFkB transloc inh,HUVEC tox IL1B,IL1B NFkB pot
C=CCn1c(SCc2csc(C)n2)nc2sc3c(c2c1=O)CCCC3,71*,13,-12,-13
Brc1ccc(-c2cn3ccccc3n2)s1,86*,-19,16,19
CC1CCN(S(=O)(=O)c2ccc3c(c2)c(=O)c(C(=O)NCc2ccccc2Cl)cn3C)CC1,44,/,/,/
Cc1c(C)c2c(C)[nH]nc2oc1=O,42,14,76*,-14
CN(C)c1ccnc(Oc2ccccc2)c1C#N,14,4,11,-4
O=C(Nc1ccccc1)c1ccc(S(=O)(=O)N(CCO)CCO)cc1,77*,0,-13,0
CCCOc1ccc(C(=O)Nc2ccccc2[N+](=O)[O-])cc1,-7,10,-24,-10
Cn1c(=O)oc2cc(S(=O)(=O)N3CCCC(C(=O)Nc4nccs4)C3)ccc21 (stereo unspecified),/,-41,12,41*
O=C(C1CCC1)N1CCc2cc(S(=O)(=O)NC3CCCC3)ccc21,6,13,-32,-13
COc1ccc(OCCN2C(=O)c3ccccc3C2=O)cc1,-108,/,/,/
COc1ccc2[nH]cc(C(=O)CN3CCN(C/C=C/c4ccccc4)CC3)c2c1,/,36*,4,-36
O=C(COC(=O)COc1ccc(Cl)cc1Cl)Nc1cccnc1Cl,-7,/,/,/
N#CCCN1CCNCC1,68*,1,-5,-1
CC(NS(=O)(=O)c1ccccc1)C(=O)Nc1ccc(S(N)(=O)=O)cc1 (stereo unspecified),-205,17,-2,-17
O=C(N/N=C/c1ccccc1O)C1(O)c2ccccc2-c2ccccc21,-13,/,/,/
CC(C)CC1CCCCC1OC(=O)C[N+]1(C)CCCCC1 (stereo unspecified),-80,/,/,/
